Results published in PubChem BioAssay AID652017 (The Scripps Research Institute Molecular Screening Center, 2013).
Screen size: about 370,000 compounds; about 3,800 (1%) were called active. The list comes from a sample in which actives are over-represented; it also holds similar structures and randomly drawn compounds. Values without a mark were called inactive. Cut-off read from the data, not from the text of the source: active = activation above about 7.8%; inactive = the rest.

Assay: SMARCA2 (BRM) function activators, primary screen, cell-based, luminescence, high throughput (AID 652017);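 note: 0% = vehicle wells and 100% = reference activator wells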
Settings: MG213 cells, MMTV-luciferase reporter, dexamethasone, overnight; at 9.1 µM; stronger effect = higher value

SMILES	activation
O=C(NC1CCCCN(Cc2ccc(Cl)cc2)C1=O)c1ccc(Br)cc1 (stereo unspecified)	-1.79%
COC(=O)CCC(=O)N1CCCC(CO)(Cc2ccccc2)C1 (stereo unspecified)	3.15%
CCCCN1CCN(C(=O)c2ccc3c(c2)NC(=O)C(C)(C)O3)CC1	2.59%
Cc1cc(=O)[nH]c(N/N=C/c2ccc3c(c2)OCCO3)n1	8.3% (active)
CC(=O)Nc1cc(-c2cccc(CO)c2)cn2c(-c3cccc(C(F)(F)F)c3)cnc12	-2.27%
COC[C@@H]1CCCN1c1ccc2c(c1)O[C@H](C)CCN(C1CC1)S2(=O)=O	-0.54%
COC(=O)Cc1ccc(OC(=O)C2CCN(S(=O)(=O)c3ccc(OC)c(OC)c3)CC2)cc1	-1.69%
CSc1ncc(C(=O)NCCCc2ccccc2)c(C)n1	-0.15%
O=C(c1ccncc1)N1CC[C@H]2[C@H](CCCN2Cc2ccc(F)cc2)C1	0.1%
CCN(C(=O)[C@@H](C1CC1)[C@@H](O)c1ccc2ccccc2c1)c1ccccc1	-7.28%
C=CCN1C(=O)[C@@H](CC(=O)NCC2CCCCC2)[C@]2(C(=O)OC)CCCCC=C12	-0.86%
Cn1nnnc1NCc1ccc(Cl)c(Cl)c1	-0.94%
O=C(Nc1ccc2c(c1)[C@@H]1C[C@@H](CC(=O)N3CCCCC3)O[C@@H](CO)[C@@H]1O2)NC1CCCCC1	-1.84%
CCCOc1ccc(Oc2c(Cl)cnn(Cc3cccc4ccccc34)c2=O)cc1	-0.93%
Cn1c(Cc2cccs2)nnc1SCC(=O)Nc1ccccc1	4.18%
CCC1CCC/C1=N\NC(=O)c1ccc(Cl)cc1 (stereo unspecified)	10.3% (active)
Cc1ccc(S(=O)(=O)NC2CCCCCC2)cc1C(N)=O	-2.18%
CC(C)C[C@H]1CNC(=O)C(=O)N1C[C@H]1CCCN1C[C@H](Cc1ccc(O)cc1)N1C[C@H](CC(C)C)N(CC2CCCCCC2)C(=O)C1=O	8.41% (active)
COC(=O)C1CN(CC(C)C)CCS(=O)(=O)N1Cc1ccc(F)cc1 (stereo unspecified)	1.2%

SMILES	activation
Cc1cc(NC(=O)[C@H](C)NC(=O)c2ccco2)ccc1Br	-1.37%
NS(=O)(=O)c1ccccc1NC(=O)c1c(O)c2ccccc2[nH]c1=O	9.94% (active)
CO/N=C/CC(=O)c1ccc(OC)cc1	4.21%
Nc1ccc(N=Nc2ccccc2Cl)c(N)n1	7.92% (active)
Cc1ccsc1C(=O)NC1CCCCC1C (stereo unspecified)	-1.24%
CCOC(=O)c1cnc2ccc(F)cc2c1Nc1ccc2c(c1)OCCO2	-4.81%
O=C1CCC2(CCC(c3ccc(Cl)cc3)CC2)N1CCO (stereo unspecified)	-3.07%
O=C(OC12CCCN(C1)/C(=C/c1ccccc1)C2)c1ccco1 (stereo unspecified)	-4.02%
CC1(C)O[C@@H]2CC3C4C[C@H](F)C5=CC(=O)C=CC5(C)C4C(O)CC3(C)[C@]2(C(=O)CO)O1 (stereo partly specified)	-1.35%
Oc1cccc2ccc(/C=C/c3ccc(Br)s3)nc12	10.9% (active)
COc1ccc(Cn2c(C)c(C)c(C#N)c2NC(=O)Nc2ccc(F)cc2)cc1	13.3% (active)
CCOc1ccc(-n2c(SCC(=O)Nc3cc(C)c(NC(=O)c4ccccc4)cc3OC)nnc2-c2cccc(Cl)c2)cc1	-5.83%
CC(C)C(=O)NC(NC(=S)NC1CCS(=O)(=O)C1)C(Cl)(Cl)Cl (stereo unspecified)	1.31%
N#C/C=C1\Sc2ccccc2C(=O)N1CC(=O)N1CCN(S(=O)(=O)c2ccccc2)CC1	6.51%
CC(C)CC(=O)N/C(N)=N/c1nc2ccccc2s1	5.04%
O=C(CSc1nc2ccccc2c(=O)n1-c1ccccc1F)N1CCOCC1	-2.52%
CCCOc1ccc(-c2nc(N)n[nH]2)cc1	8.06% (active)
Cc1ccccc1CN1CCCCC(NC(=O)c2cccc(C#N)c2)C1=O (stereo unspecified)	-3.87%
CCOC(=O)[C@@]12CN(C(=O)OC(C)(C)C)CC=C1N(Cc1ccc(OC)cc1)C(=O)[C@H]2CC(=O)NCc1ccc(OC)c(OC)c1	-2.13%

SMILES	activation
COc1ccc(S[C@]2(C(=O)N(C)C)CC(=O)N(c3ccc(OC)cc3)[C@@H]2c2ccc(OC)cc2)cc1	2.23%
COc1ccnc(NC(=S)N2CCN(c3ncc(C(F)(F)F)cc3Cl)CC2)c1	-3.61%
Cc1cc(C)c2nc3nc(C)cc(C)c3c(N)c2c1	22.7% (active)
COCC(C)n1c(SCC(=O)NC2CCCCC2C)nc2ccccc2c1=O (stereo unspecified)	-2.03%
O=C(Cn1ncc(N2CCCC2)c(Br)c1=O)c1ccc(Cl)cc1	9.66% (active)
COCC(=O)N[C@@H]1C[C@@H]2O[C@@H](CO)CC[C@@H]2O[C@@H]1CCc1ccc(-c2ccccc2)cc1	0.63%
COC(=O)[C@@]12CCCCC=C1N(CCc1ccc(Cl)cc1)C(=O)[C@H]2CC(=O)NCc1ccc(OC)c(OC)c1	-0.41%
COc1ccc(CCN2C(=O)CC(N3CCC(C(N)=O)CC3)C2=O)cc1OC (stereo unspecified)	-1.41%
CCCCc1ccc(NC(=S)N2CCCC(CO)C2)cc1 (stereo unspecified)	15% (active)
COC(=O)c1cccc(Cn2ccc3ccc(-c4ccc5ccn(C(=O)c6ccccc6C)c5c4)cc32)c1	-2.21%
O=C(NC1CCCC1)C1CSCCS(=O)(=O)N1Cc1ccccc1 (stereo unspecified)	-0.49%
Cc1ccc(Nc2cc(C)nc3c(C)ccc([N+](=O)[O-])c23)cc1	-1.39%
CC(C)CC1NC(=O)c2cc(Cl)ccc2-n2c1nc1ccccc1c2=O (stereo unspecified)	-0.02%
Cc1cccc(C2C3=C(CCCC3=O)N=C3c4ccccc4C(=O)C32)c1 (stereo unspecified)	1.45%
Cc1ccnc(Nc2nc3ccccc3s2)n1	10.6% (active)
O=C(CSc1nc2ccccc2n1Cc1ccccc1)NNC(=S)Nc1ccccc1	4.3%
CNC(=O)CN1C(=O)NC(c2ccccc2)(c2ccccc2)C1=O	-2.01%
O=C(NCCc1c[nH]c2ccccc12)OCc1cn(-c2c(F)cccc2F)nn1	-1.59%
